Screens deposited in PubChem by National Center for Advancing Translational Sciences (NCATS).
A selection: hits, their analogues and other compounds. The true share with any hit is near 3%.
TSHR agonist – activates the human thyroid stimulating hormone receptor | P16473 | Potency, µM (series often up to 57.1 µM), most hits filed as activators | HEK293-CNG-TSHR cells (CNG channel as cAMP sensor), membrane potential dye, cAMP | AID 926 | hit rate 0.48% among 73,000; active = well fitted activation curve with a large enough effect in the main read-out, with a control signal flat, not every such curve was filed as active; inconclusive = small, poorly fitted or top-dose-only effect, or a change in a side signal; inactive = no such curve, though single readings can be large or run the other way; reference of the percent scale not stated here;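 also: the control signal comes from parental cells without the receptor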
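cAMP rise detected as CNG-channel membrane depolarization by fluorescent dye (emission 590 nm), 30 min after compound, following 60 min dye loading containing 100 uM RO 20-1724 at room temperature. Cells: TSHR/CNG HEK 293, with parental CNG HEK 293 as control.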
HEK293 cAMP ctrl – counter-screen for TSHR agonists: cAMP increase in parental HEK293. parental HEK293 CNG cAMP sensor, membrane potential fluorescence. Potency, µM (titrated, usually from 57.1 µM), hits mostly activators. hit rate 2.5% among 73,000. AID 938; also: nearly all actives have a fitted effect of over 55% in size
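Parental HEK 293 cells stably expressing a cAMP-gated CNG channel were loaded with membrane potential dye containing 100 uM RO 20-1724 for 60 min. Compound added for 30 min; depolarization read as fluorescence intensity at 590 nm.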
Ub-GFP proteasome – proteasome inhibitors stabilizing ubiquitin-GFP reporter; Ubiquitin-GFP reporter cells, proteasome inhibition, GFP fluorescence; response scale: untreated = 0%, 10 µM MG-132 = 100%; Potency, µM (doses to about 45.9 µM), usual class: activators; 67,000 tested, under 10 active; AID 526; active = well fitted activation curve with a large enough effect, not every such curve was filed as active; inconclusive = small, poorly fitted or top-dose-only effect, or another doubt; inactive = no such curve, though single readings can be large or run the other way
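U2OS cells stably expressing ubiquitin(G76V)-GFP, seeded overnight in 0.5% FBS medium, were exposed to compounds (qHTS, 46 uM to 2.9 nM) for 4 hr at 37 °C. GFP-positive cells were counted by laser cytometry (488 ex/515 em), normalized between basal and 10 uM MG-132.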
HBB splicing – hemoglobin beta splicing modulation. Potency, µM (titrated, usually from 46.1 µM), most hits filed as activators. hit rate 0.06% among 65,000. HBB splicing reporter cell assay, activation; EGFP reporter with mutant IVS2-654 intron; response scale: normalised to 500 nM splice-correcting PNA
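Compounds were applied for 2 days to HeLa EGFP-654 cells, 500/well in Optimem with 2% FCS. The reporter's EGFP is disrupted by mis-splicing of beta-globin intron IVS2-654. Readout: summed well GFP fluorescence from 488 nm laser scanning; reference was 500 nM antisense […] 654 PNA.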
GFP derepression – derepresses silenced GFP locus in mouse C127i cells. mouse C127i GFP locus derepression, cytometry, 30 h. Potency, µM (titrated, usually from 46.1 µM). hit rate 0.09% among 68,000. AID 597
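Read-out is the number of GFP-positive cells, scored as fluorescent objects 20 to 120 um wide, reflecting derepression of a silenced CMV-GFP reporter in murine C127i cells after 30 h compound exposure at 37 C.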
parental cAMP – TSHR-independent cAMP elevation, counter-screen. shares compounds with TSHR agonist. parental HEK293 CNG biosensor, cAMP membrane potential fluorescence. activity change, negative = inhibition, % at 32.9 µM. 150 tested, under 10 active
Large screens that a line does not name were inactive (follow-up assays come after a bar, where shown). Unless noted, calls follow the shape of the dose curve; as a rule, active = well fitted curve in the direction sought with a large enough effect; inconclusive = small, poorly fitted or top-dose-only effect, or another doubt; inactive = no such curve, though single readings can be large; an effect the other way counts as inactive or inconclusive.

O=C(CSc1nc(C2CC2)nc2sc3c(c12)CCCC3)NCc1ccco1	TSHR agonist inconclusive, HEK293 cAMP ctrl inconclusive
CC1CCN(S(=O)(=O)c2cccc(C(=O)Nc3ccccn3)c2)CC1	TSHR agonist 25.1µM | parental cAMP inactive
Nc1ccn([C@H]2CC[C@H](CO)O2)c(=O)n1	TSHR agonist inconclusive, HEK293 cAMP ctrl inconclusive
Nc1nnc(SCC(=O)NCc2ccc3c(c2)OCO3)s1	none
O=C(COC(=O)c1ccccc1NC(=O)c1ccco1)NCCC1=CCCCC1	TSHR agonist inconclusive, HEK293 cAMP ctrl 25µM
NC(CSS(=O)(=O)O)=N[C@@H]1C[C@H]2CC[C@@H]1C2	none
CC1CCc2c(sc3ncn4c(SCC(=O)NCc5ccco5)nnc4c23)C1 (stereo not given)	TSHR agonist inconclusive, HEK293 cAMP ctrl 25µM
O=C(Nc1ccccn1)c1cccc(S(=O)(=O)N2CCOCC2)c1	none
CO[C@H]1COC(=O)[C@H](C)NC(=O)[C@@H](C)COC(=O)[C@H]2CCCN2C(=O)C/C=C\[C@H]1C	none (no result: Ub-GFP proteasome, GFP derepression)
CCCC(=O)C1=C(SCC)CC(C)(C)C(C(=O)OC)C1=O (stereo not given)	TSHR agonist inconclusive, HEK293 cAMP ctrl inconclusive | parental cAMP inactive
O=c1c2ccccc2ncn1-c1ccc2c(c1)OCCO2	none (no result: Ub-GFP proteasome, HBB splicing, GFP derepression) | parental cAMP inactive
CC(C)C[C@H](NC(=O)[C@@H](NC(=O)N[C@@H](Cc1ccccc1)C(=O)O)[C@H]1CCN=C(N)N1)C(=O)N[C@H](C=O)Cc1ccccc1	none (no result: HBB splicing)
COc1ccc2c(C)cc(=O)oc2c1C	none | parental cAMP inactive
